High-throughput results: PubChem BioAssay, National Center for Advancing Translational Sciences (NCATS)
Sampled rows, rich in hits. Any-hit rate of the full collection: about 21%.
ClpP mod – qHTS Assay for Activators of ClpP; purified B. subtilis ClpP, FRET peptide cleavage, 20 min; AID 651965, 2013; hit rate 1.9% among 340,000; ATP-dependent Clp protease proteolytic subunit (Bacillus subtilis (strain 168)), P80244; Potency, µM (titrated, usually from 57.5 µM), without a hit: at the top dose activity change, negative = active; active = well fitted falling curve with a large enough effect; inconclusive = small, poorly fitted or top-dose-only effect; inactive = no such curve, though single readings can be large or run the other way; also: potency is read from the fitted curve at half-maximal effect; the source files actives as falling curves though it sought activators and does not explain the sign; nearly all actives have a fitted effect of over 65% in size
Target sequence (P80244 whole entry, looked up): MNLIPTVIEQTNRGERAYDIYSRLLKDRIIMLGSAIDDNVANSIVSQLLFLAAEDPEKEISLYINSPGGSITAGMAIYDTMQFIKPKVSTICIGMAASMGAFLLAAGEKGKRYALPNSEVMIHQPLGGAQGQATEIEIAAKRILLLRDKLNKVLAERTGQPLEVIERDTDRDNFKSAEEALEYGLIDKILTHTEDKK
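Buffer: 100 mM Tris/HCl pH8, 100 mM KCl, 0.05% low protease BSA, 2.5% glycerol, 0.01% Tween-20. ClpP 10 microg/mL final; 20 min RT; delta FRET normalized to ADEP and DMSO controls.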
DRD3 antagonist – qHTS of D3 Dopamine Receptor Antagonist: qHTS | D3R cells, DiscoveRx beta-arrestin luminescence, antagonist mode; stronger effect = lower value | hit rate 2.5% among 360,000 | max response, negative = inhibition, %; in the data active = max response below about -50%; inconclusive = no clear call, values can overlap the other calls; also: % is scaled to controls: 0 for no effect and ±100 for the full control effect
Target sequence (P35462 whole entry, looked up): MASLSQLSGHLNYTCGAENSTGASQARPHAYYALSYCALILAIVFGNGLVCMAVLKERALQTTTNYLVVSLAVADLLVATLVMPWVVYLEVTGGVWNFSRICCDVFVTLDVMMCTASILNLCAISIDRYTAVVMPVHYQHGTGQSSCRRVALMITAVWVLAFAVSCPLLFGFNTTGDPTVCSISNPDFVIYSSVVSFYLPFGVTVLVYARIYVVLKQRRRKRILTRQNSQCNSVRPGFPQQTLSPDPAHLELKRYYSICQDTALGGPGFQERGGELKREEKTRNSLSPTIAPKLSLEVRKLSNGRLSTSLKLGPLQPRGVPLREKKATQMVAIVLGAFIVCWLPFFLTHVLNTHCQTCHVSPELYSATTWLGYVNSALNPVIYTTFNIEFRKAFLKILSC
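Cells expressing the human receptor were seeded at 1500 cells/well, incubated overnight at 37 degrees C in 5% CO2, then exposed to library compounds with dopamine controls for 90 minutes at 37 degrees C before luminescent detection.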
TDP1 cell noCPT – qHTS for Inhibitors of human tyrosyl-DNA phosphodiesterase 1 (TDP1): qHTS in cells in absence of CPT; DT40 Tdp1-/- hTDP1 cells, no CPT, ATP luminescence, 48 h; Potency, µM (highest dose often 46.2 µM), without a hit: at the highest dose activity change, negative = growth inhibition, most hits filed as inhibitors; hit rate 15% among 420,000; also: potency is read from the fitted curve at half-maximal effect; % is scaled to controls: 0 for no effect and ±100 for the full control effect; nearly all actives have a fitted effect of over 55% in size
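Growth of hTDP1-complemented DT40 Tdp1-knockout cells is measured by ATP luminescence after at least 48 hr compound exposure at 37 °C, with DMSO substituting for the 20 nM CPT used in the parallel screen.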
D3 ag – qHTS of D3 Dopamine Receptor Agonist: qHTS | D(3) dopamine receptor (Homo sapiens), P35462 | D3R DiscoveRx beta-arrestin cells, luminescence, 90 min | max activation, % | hit rate 0.58% among 410,000 | AID 652048, 2013; in the data active = max activation above about 30%; also: 0% is about no effect
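Agonist mode: compounds and dopamine controls were applied to plated cells for 90 min at 37 degrees C after an overnight attachment at 1500 cells/well. Luminescent read-out followed 30 - 60 minutes at room temperature with DiscoveRx detection reagent.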
IL-1B inflam inh – qHTS for Inhibitors of Inflammasome Signaling: IL-1-beta AlphaLISA Primary Screen. THP-1 LPS/ATP IL-1B secretion, AlphaLISA, 16 h; stronger effect = lower value. activity change, % at 57.5 µM. hit rate 4.7% among 360,000. AID 743279, 2014; in the data active = activity change below about -50%; inconclusive = mostly about -30% to -49%; also: % is scaled to controls: 0 for no effect and ±100 for the full control effect
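THP-1 cells pretreated 1 hr with compounds (up to 57.5 uM final), then stimulated with LPS (250 ng/mL final) plus ATP (1.25 mM final); secreted IL-1B measured by AlphaLISA after 16 hr, decreased signal indicating inhibition.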
DT40 TDP1 CPT – qHTS for Inhibitors of human tyrosyl-DNA phosphodiesterase 1 (TDP1): qHTS in cells in presence of CPT; chicken DT40 Tdp1-/-;hTDP1 cells + 20 nM CPT, ATP luminescence, 48 h; Potency, µM (top dose mostly 46.2 µM), for the others: top-dose activity change, negative = growth inhibition, most hits filed as inhibitors; hit rate 12% among 420,000; AID 686979, 2013; also: potency is read from the fitted curve at half-maximal effect; % is scaled to controls: 0 for no effect and ±100 for the full control effect; nearly all actives have a fitted effect of over 55% in size
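Chicken DT40 Tdp1-/- cells complemented with human TDP1, 400 cells/well, exposed to compounds plus 20 nM camptothecin for at least 48 h at 37 C; viability read as ATP content by CellTiter-Glo luminescence.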
Starred values were filed as active, the others as inactive. Unless noted, calls follow the shape of the dose curve; as a rule, active = well fitted inhibition curve with a large enough effect; inconclusive = small, poorly fitted or top-dose-only effect; inactive = flat fitted curve, though single readings scatter.

Results for COc1cc(NC(=O)c2cc(-c3cccnc3)nc3ccc(Br)cc23)cc(OC)c1 ?
ClpP mod: -0.2%; DRD3 antagonist: 27.3; TDP1 cell noCPT: 20.6µM*; D3 ag: 35.9*; IL-1B inflam inh: 7.8; DT40 TDP1 CPT: inconclusive

What do the screens show for `Cc1cccc(C(=O)NCC(=O)N2CCN(c3ccccn3)CC2)c1`?
ClpP mod: 28.2µM*; DRD3 antagonist: 9.8; TDP1 cell noCPT: 3.0%; D3 ag: 1.9; IL-1B inflam inh: 31.7; DT40 TDP1 CPT: 11.9%

Results for Cc1cc(C(=O)COC(=O)COc2ccc(C#N)cc2)c(C)n1C1CC1 ?
ClpP mod: 0.8%; DRD3 antagonist: 16.8; TDP1 cell noCPT: -3.9%; D3 ag: -0.3; IL-1B inflam inh: 0.9; DT40 TDP1 CPT: 5.4%

What do the screens show for `Cc1ccccc1S(=O)(=O)Cc1ccc(C(=O)NC2CCCCC2)o1`?
ClpP mod: -0.1%; DRD3 antagonist: 24.1; TDP1 cell noCPT: inconclusive; D3 ag: -3.9; IL-1B inflam inh: inconclusive; DT40 TDP1 CPT: 20.6µM*

What do the screens show for `COC(=O)C1=C(C(=O)OC)C2C=CC1C1C(OC(C)=O)C(OC(C)=O)C21` (stereo not drawn)?
ClpP mod: 1.3%; DRD3 antagonist: 6.3; TDP1 cell noCPT: -18.9%; D3 ag: 8.6; IL-1B inflam inh: 12.9; DT40 TDP1 CPT: -21.4%

What do the screens show for `CCN(CC)C1=NS(=O)(=O)c2cc([N+](=O)[O-])ccc21`?
DRD3 antagonist: -13.0; TDP1 cell noCPT: 23.1µM*; D3 ag: 2.2; IL-1B inflam inh: 4.9; DT40 TDP1 CPT: 18.4µM*

How did C/C(Cl)=C/Cn1c(SCC(C)C)nc2c1c(=O)[nH]c(=O)n2C do in these assays?
ClpP mod: 0.8%; DRD3 antagonist: -1.7; TDP1 cell noCPT: 8.2µM*; D3 ag: 3.7; IL-1B inflam inh: 20.5; DT40 TDP1 CPT: inconclusive

Results for CN1C(=O)C(O)(CC(=O)c2ccncc2)c2ccccc21 (stereo not drawn) ?
ClpP mod: -3.9%; DRD3 antagonist: 0.0; TDP1 cell noCPT: inconclusive; D3 ag: -7.0; IL-1B inflam inh: -52.8*; DT40 TDP1 CPT: inconclusive

What do the screens show for `COC(=O)C1=CN(Cc2ccc(C)cc2)C=C(C(=O)OC)C1c1cc(OC)c(OC)c(OC)c1`?
ClpP mod: 3.7%; DRD3 antagonist: 14.6; TDP1 cell noCPT: inconclusive; D3 ag: 0.2; IL-1B inflam inh: -10.7; DT40 TDP1 CPT: 16.4µM*

What do the screens show for `CCn1c(C)[n+](CC)c2ccc(C(=O)N(C)c3ccccc3)cc21`?
ClpP mod: -0.6%; DRD3 antagonist: -2.6; TDP1 cell noCPT: 9.8%; D3 ag: -0.2; IL-1B inflam inh: 0.0; DT40 TDP1 CPT: -2.8%

How did CCN1CCOC(=O)C1CC(=O)Nc1cc(C)ccc1OC (stereo not drawn) do in these assays?
ClpP mod: 2.2%; TDP1 cell noCPT: 2.59µM*; D3 ag: -15.7; DT40 TDP1 CPT: 5.17µM*

Results for Cc1sc(NC(=O)CSc2nc(N)n(CC(=O)c3ccccc3)n2)c(C#N)c1C ?
ClpP mod: -0.7%; DRD3 antagonist: 3.9; TDP1 cell noCPT: -19.3%; D3 ag: -0.5; IL-1B inflam inh: -14.4; DT40 TDP1 CPT: -2.0%

What do the screens show for `CC(C)(C)C(=O)Nc1ccc2c(c1)C(=O)C(=O)c1ccccc1-2`?
ClpP mod: 3.8%; TDP1 cell noCPT: 0.708µM*; DT40 TDP1 CPT: 0.708µM*

Results for COC(=O)N1C(=O)[C@@](c2ccc(OC)cc2)(C(C)C)N1C(=O)OC ?
ClpP mod: -1.6%; DRD3 antagonist: inconclusive; TDP1 cell noCPT: inconclusive; D3 ag: -19.2; IL-1B inflam inh: -101.4*; DT40 TDP1 CPT: inconclusive

Results for CCCNC(=O)c1cccc(Cn2nc(C)c(Br)c2C)c1 ?
ClpP mod: 3.5%; DRD3 antagonist: 35.9; TDP1 cell noCPT: 20.6µM*; D3 ag: 2.5; IL-1B inflam inh: -10.2; DT40 TDP1 CPT: 16.4µM*

Results for COc1ccc(NC(=O)C2CC(c3ccc(Cl)cc3)=NO2)cc1OC (stereo not drawn) ?
DRD3 antagonist: 38.4; TDP1 cell noCPT: inconclusive; D3 ag: 10.9; IL-1B inflam inh: 9.6; DT40 TDP1 CPT: -27.9%

Results for NS(=O)(=O)c1cc2c(cc1Cl)N[C@@H]([C@@H]1C[C@@H]3C=C[C@H]1C3)NS2(=O)=O ?
TDP1 cell noCPT: -3.3%; DT40 TDP1 CPT: 4.7%

Results for Cc1c(C(=O)NC(=S)Nc2ccc3c4c(cccc24)CC3)cccc1[N+](=O)[O-] ?
ClpP mod: 4.8%; DRD3 antagonist: -28.4; TDP1 cell noCPT: inconclusive; D3 ag: -2.2; IL-1B inflam inh: -9.9; DT40 TDP1 CPT: inconclusive

How did Brc1cccc(-c2n[nH]c(-c3ccccc3)n2)c1 do in these assays?
ClpP mod: -1.5%; DRD3 antagonist: -9.4; TDP1 cell noCPT: 23.1µM*; D3 ag: -7.6; IL-1B inflam inh: inconclusive; DT40 TDP1 CPT: inconclusive

Results for CCC(=O)Nc1ccc(C(=O)COC(=O)c2nc3nccc(C)n3n2)cc1 ?
ClpP mod: -1.6%; DRD3 antagonist: 2.2; TDP1 cell noCPT: 26.5%; D3 ag: 0.0; IL-1B inflam inh: 9.6; DT40 TDP1 CPT: -22.5%

How did O=C(Nc1ccccc1)c1ccc(Nc2c([N+](=O)[O-])cc([N+](=O)[O-])c3ccccc23)cc1 do in these assays?
ClpP mod: -1.8%; DRD3 antagonist: -67.5*; TDP1 cell noCPT: 10.3µM*; D3 ag: -12.7; IL-1B inflam inh: 7.0; DT40 TDP1 CPT: 7.31µM*

How did c1ccc2c(C[C@@H]3CNCCN3CCCCC3CCCCC3)cccc2c1 do in these assays?
ClpP mod: -0.6%; DRD3 antagonist: 30.6; TDP1 cell noCPT: inconclusive; D3 ag: 1.6; IL-1B inflam inh: -15.7; DT40 TDP1 CPT: inconclusive

Results for CCCNC(=O)CN1CCN(c2cc3ccccc3c(Cl)n2)CC1 ?
DRD3 antagonist: inconclusive; TDP1 cell noCPT: 16.4µM*; D3 ag: -8.8; IL-1B inflam inh: -20.5; DT40 TDP1 CPT: inconclusive

How did CC(C)Cn1c(N)c(C(=O)COC(=O)c2cc(-c3ccccc3)nc3ccccc23)c(=O)n(C)c1=O do in these assays?
ClpP mod: -6.3%; DRD3 antagonist: 15.4; TDP1 cell noCPT: 16.4µM*; D3 ag: -3.5; IL-1B inflam inh: 8.7; DT40 TDP1 CPT: 20.6µM*
